# In PubChem BioAssay:
# Activity calls are given as the source filed them.
# Legend:
# [1] = tested on: Human papillomavirus type 1a protein E7 (residues 44-93); assay: HPV1a E7 fragment binders on microarrays, primary screen, biochemical, small-molecule microarray, residues 44-93, 635 nm fluorescence (AID 1108); details: small-molecule microarray binding, fluorescence 635 nm; higher = more signal;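 also: E7 fragment applied at 1 µg/mL in TBST for 1 h at 4 C; score combines spot fluorescence with its signal to noise ratio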
# [2] = modulators of HCV replicon luciferase signal, primary screen, HCV replication inhibitor project, Huh7 cells, luciferase reporter (AID 1109); details: 48 h, higher = more signal;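 also: huh7 hepatoma cells harbouring a luciferase neomycin HCV replicon reporter; luciferase luminescence as measure of HCV replicon replication; test concentration not given here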
# [3] = molecular target: Left-right determination factor 2 (Homo sapiens) (UniProt O00292); assay: LEFTY2 binders on small-molecule microarrays, primary screen, biochemical, small-molecule microarray, 635 nm fluorescence scan (AID 1110); details: LEFTY2 binding, higher = more signal
# [4] = molecular target: Calmodulin-1 (Homo sapiens) (UniProt P0DP23); assay: CALM1 binders on microarrays, EGTA buffer, profiling panel, biochemical, small-molecule microarray, Cy5-labelled CALM1 (AID 1111); details: Cy5-CALM1 binding fluorescence, higher = more signal;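 also: labelled calmodulin applied in Tris saline Tween buffer holding calcium plus EGTA and DTT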
# [5] = molecular target: Calmodulin-1 (Homo sapiens) (UniProt P0DP23); assay: calcium-bound CALM1 binders on microarrays, profiling panel, artefact control for SMM control-protein annotation, biochemical, small-molecule microarray, Cy5-labelled CALM1, plus calcium (AID 1112); details: Cy5-CALM1 binding fluorescence, higher = more signal;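 also: score merges spot fluorescence with signal to noise from triplicate slides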
# [6] = small-molecule microarray binders of probe aWnt5a, primary screen, biochemical, biotinylated probe, 635/667 nm fluorescence (AID 1113); details: higher = more signal;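 also: score merges 667 nm fluorescence intensity with signal-to-noise per printed feature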
# [7] = small-molecule microarray binders of probe aShh, primary screen, biochemical, biotinylated probe, 635/667 nm fluorescence (AID 1114); details: higher = more signal;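 also: probe is biotin-labelled aShh protein from a stem cell growth factor screen; measures binding of labelled protein to compounds printed on the slide; score merges feature fluorescence at 667 nm with signal-to-noise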
# [8] = small-molecule microarray binders of probe aNog, primary screen, biochemical, biotinylated probe, 635/667 nm fluorescence (AID 1115); details: higher = more signal;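 also: probe is biotinylated aNog protein used at 0.15 µg/mL for 1 h at 4 C; z-score combines 667 nm fluorescence of each spot with its signal to noise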
# [9] = molecular target: Torsin-1A-interacting protein 1 (Homo sapiens) (UniProt Q5JTV8); assay: LAP1 binders from COS7 cell lysate, primary screen, small-molecule microarray, 635/667 nm fluorescence (AID 1116); details: COS7-hLAP1 lysate binding, 635 nm fluorescence, higher = more signal
# [10] = molecular target: Alpha-bungarotoxin (Bungarus multicinctus) (UniProt P60615); assay: alpha-bungarotoxin binders on microarray, profiling panel, artefact control for SMM control protein annotation, biochemical, small-molecule microarray, Alexa647 label, 635/667 nm fluorescence (AID 1117); details: alpha-BTX-A647 binding fluorescence, higher = more signal
# Albumin (Bos taurus) = Albumin (Bos taurus) (UniProt P02769); assay: bovine serum albumin binders on microarray, profiling panel, artefact control for SMM control protein annotation, biochemical, small-molecule microarray, Alexa647 label, 635/667 nm fluorescence (AID 1118); details: BSA-A647 binding, fluorescence 635 nm, higher = more signal;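 also: score merges 667 nm emission intensity and signal-to-noise per printed compound spot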
# [11] = small-molecule microarray binders of probe aXIP, primary screen, biochemical, NeuroSMM set, 635/667 nm fluorescence (AID 1119); details: higher = more signal, called active from +8 up or from −8 down;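 also: probe is the protein aXip251-270 applied at 1 µg/mL to compound-printed slides; binding of probe to printed compounds measured as 667 nm fluorescence plus signal to noise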
# [12] = small-molecule binders of probe aNOTCH3, primary screen, biochemical, small-molecule microarray, 635/667 nm fluorescence (AID 1120); details: higher = more signal;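 also: probe is a biotin-tagged antibody raised against NOTCH3 rather than NOTCH3 protein; score merges spot fluorescence near 667 nm with spot signal to noise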
# [13] = small-molecule binders of probe aNOTCH2, primary screen, biochemical, small-molecule microarray, 635/667 nm fluorescence (AID 1121); details: higher = more signal;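 also: score merges feature fluorescence read at 667 nm with its signal to noise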
# [14] = molecular target: Carbonic anhydrase 2 (Homo sapiens) (UniProt P00918); assay: CAII small-molecule binders, profiling panel, biochemical, small-molecule microarray, Alexa647-labelled CAII (AID 1122); details: CAII-A647 binding fluorescence, higher = more signal
# [15] = COS7 lysate on small-molecule microarray, probe aHis, 635 nm (AID 1123); details: COS7 cell lysate, fluorescence, higher = more signal;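 also: z-score combines 667nm fluorescence intensity with signal-to-noise per printed compound spot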
# [16] = compound binding in COS7 lysate, probe aLAP1, primary screen, cell lysate, small-molecule microarray (AID 1124); details: probe aLAP1, fluorescence, higher = more signal;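 also: lysate comes from COS7 cells expressing LAP1 and is applied at 0.3 µg/mL; score merges spot fluorescence near 667 nm with signal-to-noise over triplicate slides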
# Sam68 (KHDRBS1) = assay: Sam68 small-molecule binders, primary screen, biochemical, small-molecule microarray, 635 nm fluorescence (AID 1125); details: small-molecule microarray binding, higher = more signal;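 also: score merges 667 nm channel intensity with signal to noise over triplicate slides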
# [17] = tested on: Chordin-like protein 2 (CHRDL2); assay: CHRDL2 small-molecule binders, primary screen, biochemical, small-molecule microarray, 635 nm fluorescence (AID 1126); details: small-molecule microarray binding, fluorescence 635 nm; higher = more signal;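 also: printed compound slides probed with Chrdl2 protein at 4 µg/mL for 1 h at 4 C; score merges 667 nm emission intensity with signal to noise over three replicate slides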
# [18] = molecular target: Concanavalin-A (Canavalia ensiformis) (UniProt P02866); assay: ConA small-molecule binders, primary screen, artefact control for SMM control protein annotation, biochemical, small-molecule microarray, Alexa647 label, 635 nm (AID 1127); details: ConA-A647 binding fluorescence, higher = more signal;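 also: z combines 667 nm emission intensity with signal-to-noise across three replicate slides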
# Concanavalin-A (Canavalia ensiformis), sequence (P02866 whole entry, looked up): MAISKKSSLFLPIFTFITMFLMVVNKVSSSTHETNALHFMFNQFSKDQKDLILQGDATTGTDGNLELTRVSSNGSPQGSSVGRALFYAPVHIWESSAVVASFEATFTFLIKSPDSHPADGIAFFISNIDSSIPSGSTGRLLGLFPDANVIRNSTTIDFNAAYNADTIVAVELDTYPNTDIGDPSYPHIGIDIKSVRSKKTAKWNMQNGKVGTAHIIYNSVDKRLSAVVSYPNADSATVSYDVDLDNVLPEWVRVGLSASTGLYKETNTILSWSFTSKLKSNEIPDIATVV
# Left-right determination factor 2 (Homo sapiens), sequence (O00292 whole entry, looked up): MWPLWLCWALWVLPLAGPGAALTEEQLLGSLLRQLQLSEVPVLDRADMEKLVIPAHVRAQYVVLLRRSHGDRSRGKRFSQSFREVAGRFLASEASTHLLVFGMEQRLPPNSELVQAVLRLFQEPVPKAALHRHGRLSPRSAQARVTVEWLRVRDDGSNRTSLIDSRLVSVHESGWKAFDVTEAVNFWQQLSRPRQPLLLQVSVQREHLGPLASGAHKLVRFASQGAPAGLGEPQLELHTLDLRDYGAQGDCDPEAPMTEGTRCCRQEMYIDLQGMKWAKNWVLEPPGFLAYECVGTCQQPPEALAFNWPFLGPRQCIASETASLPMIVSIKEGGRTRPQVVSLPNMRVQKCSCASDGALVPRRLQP
# Alpha-bungarotoxin (Bungarus multicinctus), sequence (P60615 whole entry, looked up): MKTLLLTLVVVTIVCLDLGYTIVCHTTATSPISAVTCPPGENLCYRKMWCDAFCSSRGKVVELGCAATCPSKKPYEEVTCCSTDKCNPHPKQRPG
# Albumin (Bos taurus), sequence (P02769 whole entry, looked up): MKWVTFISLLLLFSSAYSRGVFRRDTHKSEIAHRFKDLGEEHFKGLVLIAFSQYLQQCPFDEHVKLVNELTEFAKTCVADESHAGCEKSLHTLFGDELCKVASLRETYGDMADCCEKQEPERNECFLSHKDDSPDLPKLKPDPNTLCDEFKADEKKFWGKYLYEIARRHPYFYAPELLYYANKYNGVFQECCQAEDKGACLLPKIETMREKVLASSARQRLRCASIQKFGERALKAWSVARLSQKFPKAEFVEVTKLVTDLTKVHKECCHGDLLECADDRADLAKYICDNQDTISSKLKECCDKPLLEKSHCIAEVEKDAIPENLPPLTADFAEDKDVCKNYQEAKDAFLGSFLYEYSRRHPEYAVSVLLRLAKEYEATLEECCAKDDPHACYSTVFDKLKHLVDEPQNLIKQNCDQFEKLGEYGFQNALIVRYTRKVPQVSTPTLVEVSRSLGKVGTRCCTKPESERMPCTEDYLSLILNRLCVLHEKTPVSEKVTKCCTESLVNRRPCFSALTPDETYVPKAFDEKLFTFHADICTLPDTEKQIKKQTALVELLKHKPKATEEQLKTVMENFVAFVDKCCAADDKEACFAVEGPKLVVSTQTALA
# Torsin-1A-interacting protein 1 (Homo sapiens), sequence (Q5JTV8 whole entry, looked up): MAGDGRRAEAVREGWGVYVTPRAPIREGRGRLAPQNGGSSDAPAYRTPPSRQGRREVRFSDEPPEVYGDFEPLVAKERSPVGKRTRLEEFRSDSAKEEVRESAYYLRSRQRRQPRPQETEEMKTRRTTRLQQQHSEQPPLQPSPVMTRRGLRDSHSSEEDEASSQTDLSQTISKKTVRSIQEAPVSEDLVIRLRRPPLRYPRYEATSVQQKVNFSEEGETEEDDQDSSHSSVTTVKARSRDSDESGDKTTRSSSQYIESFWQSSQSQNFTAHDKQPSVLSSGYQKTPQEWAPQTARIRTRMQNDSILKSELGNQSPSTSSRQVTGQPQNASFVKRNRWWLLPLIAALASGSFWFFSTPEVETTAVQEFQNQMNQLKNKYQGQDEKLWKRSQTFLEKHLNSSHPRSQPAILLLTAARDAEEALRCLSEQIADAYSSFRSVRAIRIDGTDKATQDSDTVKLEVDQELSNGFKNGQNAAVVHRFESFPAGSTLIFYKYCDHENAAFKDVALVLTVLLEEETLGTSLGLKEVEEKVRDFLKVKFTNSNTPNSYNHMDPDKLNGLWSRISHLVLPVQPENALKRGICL
Compound,composite z-score [1],z-score [2],composite z-score [3],composite z-score [4],composite z-score [5],composite z-score [6],composite z-score [7],composite z-score [8],composite z-score [9],composite z-score [10],composite z-score (Albumin (Bos taurus)),composite Z-score [11],composite z-score [12],composite z-score [13],composite z-score [14],composite z-score [15],composite z-score [16],composite z-score (Sam68 (KHDRBS1)),composite z-score [17],composite z-score [18]
CCCCCCCCCCC(O)C1C=CC2C(=O)N(C)C(=O)C2N1Nc1ccc([N+](=O)[O-])cc1[N+](=O)[O-] (stereo not given),1.38,-1.06,-0.323,1.62,1.05,0.0308,0.151,0.441,1.83,1.18,0.884,0.423 (inactive),0.0668,0.0807,0.589,2.32,0.141,1.11,-0.0731,1.14
C=C(/C(=C/C[C@H](OC(C)=O)c1cccc(OCCO)c1)c1cnc2ccccc2c1)C(C)C,1.05,-2.31,0.524,-0.309,-0.502,-0.118,-0.264,0.0811,0.235,1.19,0.195,0.896 (inactive),0.0701,-0.0859,0.547,0.276,-0.313,0.615,1.05,0.689
O=C1NC(=O)C2C1C=CC(C(O)c1cccc3ccccc13)N2Nc1ccc(Cl)cc1Cl (stereo not given),1.38,-0.445,-0.908,1.49,0.973,0.0654,0.481,1.4,0.723,1.1,0.205,-0.288 (inactive),0.0496,0.0915,0.358,2.12,0.818,0.762,-0.155,1.07
NCCCCCNC(=O)[C@@H]1C[C@@H]2C(=O)NCC(=O)N2[C@@H]1c1cccc(OCCO)c1,1.2,-0.878,0.79,0.885,0.433,-0.0202,0.412,0.217,0.513,1.01,0.411,0.401 (inactive),0.154,-0.0366,0.443,0.506,0.954,1.32,0.788,1.17
CCCCC=C[C@@H](NC(=O)c1ccc(-c2ccccc2)cc1)c1ccccc1,1.31,-2.21,0.184,0.107,0.506,0.123,0.934,0.964,1.11,0.401,0.43,0.516 (inactive),0.112,0.0065,0.641,1.08,1.01,1.07,-0.309,0.933
[N-]=[N+]=NCc1ccccc1C[C@@]1(C(=O)NCc2ccccc2)N=C(c2ccc(OCCCO)cc2)O[C@@H]1c1ccccc1N=[N+]=[N-],1.41,-2.26,-0.346,1.31,0.845,0.0839,0.108,1.29,1.45,0.937,0.428,-0.126 (inactive),-0.102,-0.0527,0.301,-0.0255,0.472,1.06,-1.06,0.725
COCCOC(=O)N1C(=O)[C@@]2(c3cc(C#CCNC(N)=O)ccc31)[C@H](C(=O)N1CCc3cc(OC)c(OC)cc3C1)[C@H]1C(=O)O[C@H](c3ccccc3)[C@H](c3ccccc3)N1[C@@H]2c1ccccc1OCCO,0.843,-1.03,0.76,1.29,0.582,-0.0786,-0.305,0.39,1.03,1.85,0.577,-0.0476 (inactive),0.123,-0.126,0.577,1.33,0.383,1.29,0.855,0.794
Cc1ccccc1C(O)C1C=CC2C(=O)N(C)C(=O)C2N1N(c1ccccc1)c1ccccc1 (stereo not given),-1.19,-0.247,-0.0024,-0.945,-0.454,0.0737,0.0582,0.387,0.0266,0.305,0.25,0.111 (inactive),0.84,0.473,0.833,-0.266,0.307,-1.29,0.682,-0.752
CN(C)CCCCNC(=O)[C@@H]1C[C@@H]2C(=O)N[C@@H](Cc3ccccc3)C(=O)N2[C@@H]1c1cccc(OCCO)c1,1.34,4.01,1.24,-0.349,-0.125,-0.127,0.0952,-0.0721,0.0715,0.612,-0.0493,1.1 (inactive),-0.239,-0.153,0.74,2.59,1.11,1.06,1.08,1.07
CC(C)(C)OC(=O)CC[C@]1(C(=O)NCc2ccccc2)N=C(c2ccc(OCCCO)cc2)O[C@H]1c1ccccc1CN=[N+]=[N-],1.41,-2.11,0.735,1.27,-0.232,0.152,0.0483,-0.0768,1.69,0.466,0.75,-1 (inactive),0.526,-0.127,0.68,2.45,0.583,1.3,-0.0873,0.769
COc1ccc([Si](C)(C)[C@H]2[C@H](CCO)O[C@@]3(C(=O)N(Cc4cccc(N5C(=O)COc6ccccc65)c4)c4ccccc43)[C@@H]2C)cc1,-0.502,-4.98,0.0828,0.851,0.675,-0.0417,-0.0146,0.26,0.474,0.252,0.336,0.0953 (inactive),-0.0343,0.0425,0.338,0.317,0.232,0.297,0.0083,0.567
